# From PubChem BioAssay (EPA / NIEHS)
# Some structures have more than one record in an assay (separate samples or runs), and their calls can disagree. Calls of active or inactive are those of the source. Rule for the calls: active = hit-call score of the fitted dose curve at least 0.9, where 1 is the maximum; inconclusive = response in the unintended direction; inactive = score below 0.9.
# Test: IUF_NPC2-5_cytotoxicity_120hr: Cytotoxicity Assessment at 120 hours in the Leibniz Research Institute for Environmental Medicine (IUF) Neural Progenitor Cell Migration and Differentiation Assay (NPC2-5) (AID 2284307);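 for AC50: LDH released into supernatant as membrane damage marker via resorufin fluorescence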
# Procedure: IUF_NPC2-5 is a cell-based, multiplexed assay that uses hNPC, a human primary neural progenitor cells, with measurements taken at 72 or 120 hours after chemical dosing in a 96-well plate. Human neural progenitor cells (hNPC) are generated from human fetal brain cortex at gestational week (GW) 16-19. In the neural progenitor cell migration and differentiation assay (NPC2-5), hNPCs grown as spheres are plated on an extracellular matrix and migrate and differentiate out of the sphere core. The processes radial glia migration, neuronal and oligodendrocyte migration as well as neuronal differentiation, neuronal morphology and oligodendrocyte differentiation are studied using automated phase contrast imaging and automated fluorescence imaging in combination with high content image analysis. In parallel, the cell viability is assessed using an alamar blue viability assay and the cytotoxicity using a lactate dehydrogenase dependent membrane integrity assay.IUF_NPC2-5_cytotoxicity_120hr is one of 12 assay components measured from the IUF_NPC2-5 assay. It is designed to measure cytotoxicity at 120hr due to loss of membrane integrity. LDH measurements are performed from medium supernatants of each well and are based on the reduction of resazurin to resorufin measured as fluorescence signal (relative fluorescence unit) in a multiplate reader. Data from the IUF_NPC2-5_cytotoxicity_120hr component was analyzed at the endpoint IUF_NPC2-5_cytotoxicity_120hr in the positive analysis fitting direction relative to the dynamic range and baseline of activity. Using a type of viability reporter, gain-of-signal activity can be used to understand cytotoxicity effects.
# Culture protocol: After the cell expansion period the cells are cultured for up to four weeks in which they are passaged every week as described in 3.6. Between one to three days after passaging spheres at a size of 0.3 mm are picked for the test method. For the assessment of neural progenitor cell migration and differentiation, the spheres are plated on poly-D-lysine/laminin coated 96-well flat bottom plates in differentiation medium (N2) to initiate migration and differentiation. Thereby one 0.3 mm big sphere is plated in the middle of a well. The differentiation medium consists of DMEM and Ham's F12 at a ratio of 3 to 1 supplemented with 1% N2 and 1% penicillin and streptomycin. Within 5 days NPCs radially migrate out of the sphere core and differentiate into radial glia cells (nestin positive), neurons (TUBB3 positive), oligodendrocytes (O4 positive) and astrocytes (GFAP positive). Cultivation during the test method is performed at 37C and 5% CO2 at a ph of 7.2-7.6.Exposure: 0.3 mm big hNPC are plated in the already prepared test conditions. Exposure starts at day 0 of differentiation and is continued over five days of differentiation until the experiment is terminated. Cells are fed with fresh medium at day 3 of differentiation. Therefore, half of the test condition solution (e.g. solvent control or compound dilution) is replaced by freshly prepared test condition solution.Test Method: Migration distance and cytotoxicity is determined after 72 hours based on brightfield images of each well. The assay is terminated by the assessment of cell viability and cytotoxicity as well as cell fixation after 120 h. Immunocytochemistry is performed for Hoechst positive nuclei, TUBB3 positive neurons and O4 positive oligodendrocytes. On the ICC images, migration after 120 hours, neuronal and oligodendrocyte number, neuronal morphology and neuron/oligodendrocyte specific migration is assessed. immunocytochemical staining (ICC) generates an image for each sphere. The plates are scanned using an automated high content imaging device and all nuclei and their positions are determined automatically based on their intensity and size. Images are imported to the Omnisphero software to run the image analysis that measures the following endpoints. […]
Compound,AC50,outcome
O=S(=O)(O)C(F)(F)C(F)(F)C(F)(F)C(F)(F)C(F)(F)C(F)(F)C(F)(F)C(F)(F)F,62.4 µM (active),inactive
O=[N+]([O-])/N=C1\NCCN1Cc1ccc(Cl)nc1,,inactive
CC(C)N(C(=O)COc1nnc(C(F)(F)F)s1)c1ccc(F)cc1,0.0343 µM (active),
CC[C@H](C)[C@H]1O[C@]2(C=C[C@@H]1C)C[C@@H]1C[C@@H](C/C=C(\C)[C@@H](O[C@H]3C[C@H](OC)[C@@H](O[C@H]4C[C@H](OC)[C@@H](O)[C@H](C)O4)[C@H](C)O3)[C@@H](C)/C=C/C=C3\CO[C@@H]4[C@H](O)C(C)=C[C@@H](C(=O)O1)[C@]34O)O2 (tested in a mixture with another compound),6.89 µM (active),
COP(=O)(OC)OC=C(Cl)Cl,89 µM (active),
O=S1OCC2C(CO1)C1(Cl)C(Cl)=C(Cl)C2(Cl)C1(Cl)Cl (centres undefined),,inactive
O=C(O)COc1ccc(Cl)cc1Cl,,inactive
CNC(=O)CSP(=S)(OC)OC,,inactive
CC1(C)C(C=C(Cl)Cl)C1C(=O)OC(C#N)c1ccc(F)c(Oc2ccccc2)c1 (centres undefined),,inactive
CCC(C)(C)C(=O)OC1=C(c2ccc(Cl)cc2Cl)C(=O)OC12CCCCC2,,inactive
COP(=S)(OC)Oc1ccc([N+](=O)[O-])cc1,,inactive
CC1(c2ccc(Oc3ccccc3)cc2)OC(=O)N(Nc2ccccc2)C1=O (centres undefined),,inactive
O=C(O)C(F)(F)C(F)(F)C(F)(F)C(F)(F)C(F)(F)C(F)(F)C(F)(F)F,,inactive
